# Bioassay records: PubChem BioAssay, National Center for Advancing Translational Sciences (NCATS)
# TDP1 cell CPT: qHTS for Inhibitors of human tyrosyl-DNA phosphodiesterase 1 (TDP1): qHTS in cells in presence of CPT; AID 686979, 2013; 12% of 420,000 active; Potency, µM (titrated, usually from 46.2 µM), most hits filed as inhibitors; chicken DT40 Tdp1-/-;hTDP1 cells + 20 nM CPT, ATP luminescence, 48 h; note: nearly all actives have a fitted effect of over 55% in size
#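 Chicken DT40 Tdp1-/- cells complemented with human TDP1, 400 cells/well, exposed to compounds plus 20 nM camptothecin for at least 48 h at 37 C; viability read as ATP content by CellTiter-Glo luminescence.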
# ALOX12 inh: Primary qHTS assay for inhibitors of human arachidonate 12S-lipoxygenase (ALOX12): Round 2. purified 12hLO, xylenol orange hydroperoxide absorbance. Potency, µM (highest dose often 108 µM), most hits filed as inhibitors. AID 1671190, 2021. 1.1% of 580,000 active. Polyunsaturated fatty acid lipoxygenase ALOX12 (Homo sapiens), P18054
# Target sequence (P18054 whole entry, looked up): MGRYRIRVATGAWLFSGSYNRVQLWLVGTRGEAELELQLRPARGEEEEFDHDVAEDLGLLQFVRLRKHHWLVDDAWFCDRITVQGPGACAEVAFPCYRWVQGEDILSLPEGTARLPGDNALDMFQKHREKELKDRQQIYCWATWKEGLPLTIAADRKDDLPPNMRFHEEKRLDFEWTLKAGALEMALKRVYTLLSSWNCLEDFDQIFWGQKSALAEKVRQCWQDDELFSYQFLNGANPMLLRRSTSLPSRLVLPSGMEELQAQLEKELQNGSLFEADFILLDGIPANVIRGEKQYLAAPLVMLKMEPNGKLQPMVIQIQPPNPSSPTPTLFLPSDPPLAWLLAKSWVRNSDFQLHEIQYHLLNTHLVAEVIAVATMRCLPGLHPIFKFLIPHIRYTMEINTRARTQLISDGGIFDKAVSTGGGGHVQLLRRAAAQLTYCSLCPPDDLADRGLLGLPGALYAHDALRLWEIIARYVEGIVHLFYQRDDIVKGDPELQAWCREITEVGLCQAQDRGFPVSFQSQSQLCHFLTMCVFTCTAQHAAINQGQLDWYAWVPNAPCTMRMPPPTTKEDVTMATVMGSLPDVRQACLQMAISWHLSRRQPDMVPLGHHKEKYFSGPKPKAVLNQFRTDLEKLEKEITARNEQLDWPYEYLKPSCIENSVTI
#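 Purified human 12hLO (150 nM final) in 25 mM Hepes, 0.01% Triton X-100, pH 7.0 was preincubated 15 min at room temperature with compound. Then 40 uM arachidonic acid was added, 30 min. Hydroperoxide was read by Fe-XO absorbance ratio 573/405 nm.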
# ELG1 DNA repair: qHTS screen for small molecules that inhibit ELG1-dependent DNA repair in human embryonic kidney (HEK293T) cells expressing luciferase-tagged ELG1; HEK293T ELG1-luciferase reporter, luminescence, 16 h; DNA damage induced by 5-fluorouridine; 2.3% of 330,000 active; Potency, µM (series often up to 46.1 µM), hits mostly inhibitors; AID 504467, 2011; note: nearly all actives have a fitted effect of over 55% in size
#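 Quantitative HTS, concentration-response format. 2,000 cells/well co-treated with 5-fluorouridine and compound, 16 hr in 5% CO2 at 37 °C; ONE-Glo luminescence read after 30 min.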
# TDP1 cell noCPT: qHTS for Inhibitors of human tyrosyl-DNA phosphodiesterase 1 (TDP1): qHTS in cells in absence of CPT; DT40 Tdp1-/- hTDP1 cells, no CPT, ATP luminescence, 48 h; Potency, µM (highest dose often 46.2 µM), actives largely listed as inhibitors; 15% of 420,000 active; AID 686978, 2013; note: nearly all actives have a fitted effect of over 55% in size
#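 Cells were dispensed at 400 per well, compounds added by pin tool, plates incubated ≥48 hr at 37 °C, then CellTiter-Glo added for 30 min at room temperature before luminescence reading. Line: DT40 Tdp1-/- complemented with hTDP1; camptothecin omitted.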
# VP16 counter: VP16 counterscreen qHTS for inhibitors of ROR gamma transcriptional activity | Drosophila S2 Gal4-VP16 UAS-luciferase, luminescence, 20 h | Potency, µM (top dose mostly 53.6 µM), actives largely listed as inhibitors | 3.5% of 310,000 active | AID 2546, 2010;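 note: Gal4-VP16 expression switched on by copper sulfate through the metallothionein promoter; nearly all actives have a fitted effect of over 50% in size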
# RORg inh: qHTS for inhibitors of ROR gamma transcriptional activity; Nuclear receptor ROR-gamma (Mus musculus), P51450; Drosophila S2 Gal4-RORgamma UAS-luciferase reporter, 20 h; Potency, µM (titrated, usually from 53.6 µM), actives largely listed as inhibitors; 5.4% of 310,000 active; note: nearly all actives have a fitted effect of over 60% in size
#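 Drosophila S2 cells stably expressing Gal4-DBD/mouse RORγ fusion under metallothionein promoter plus UAS-luciferase; compound 1 h, then 700 uM CuSO4 induction for 20 h at ambient temperature; inhibition read as reduced luminescence.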
# A number is an active result; – = inactive; ? = inconclusive; · = no result shown; [ ] = remark or other dose. Hits are enriched below; roughly 15% of the tested compounds scored in any of these assays. Calls come from the whole dose curve; as a rule, active = well fitted curve in the direction sought with a large enough effect; inconclusive = small, poorly fitted or top-dose-only effect, or another doubt; inactive = no such curve, though single readings can be large; an effect the other way counts as inactive or inconclusive.
SMILES,TDP1 cell CPT,ALOX12 inh,ELG1 DNA repair,TDP1 cell noCPT,VP16 counter,RORg inh
CN(CCc1noc(C(=O)NCc2ccccc2)n1)C(=O)Nc1ccc(F)c(Cl)c1,·,–,·,·,·,·
O=C(NNC(=O)c1cnccn1)c1ccc(Cl)cc1,?,–,?,14.6µM,15.8µM,8.91µM
O=S(=O)(N[C@H]1[C@H](O)[C@H](O)C[C@@H]1C1CCCCC1)c1ccccc1,·,–,·,·,·,·
CC(C)(C)n1ncc2c(=O)n(CC(=O)NCc3ccccc3)cnc21,8.2µM,–,?,6.5µM,?,10µM
COC(=O)C1=C(C)N(CC2CC2)C(=O)N[C@H]1CCc1ccccc1,·,·,·,·,–,–
CCOc1ccc(-c2c(C)nn3c(C)c(C(=O)NCc4cccc(OC)c4)cnc23)cc1OCC,9.2µM,–,·,?,·,·
CCCC(=O)N(CCN(Cc1ccccc1)C(=O)CCC)Cc1ccccc1,?,–,?,23µM,–,–
O=C(CC1Sc2ccc(C(F)(F)F)cc2NC1=O)NOC1CCCCO1 (centres undefined),·,–,·,·,·,·
O=C(Nc1ccc(Oc2ccccc2)cc1)C1CCN(c2c3c(nc4ncnn24)CCC3)CC1,15µM,–,16µM,18µM,?,?
Cc1cc(CSc2nnc(-c3cccnc3)n2C)no1,·,–,·,·,·,·
CCCOc1cccc(C2C(C(=O)c3cccs3)=C(O)C(=O)N2Cc2cccnc2)c1 (centres undefined),?,–,–,16µM,–,–
Cc1ccc(NC(=O)c2cnc(N3CCCCC3)c3ccccc23)cc1,·,–,·,·,·,·
Cc1ccc(NC(=O)CSc2nc3nccnc3c(=O)n2CCc2c[nH]c3ccccc23)cc1C,13µM,–,·,12µM,·,·
CN1CCN(c2ccccc2NC(=O)c2ccc(-c3ccc(Br)cc3)o2)CC1,3.3µM,·,?,3.3µM,–,–
O=C(Nc1ccccc1Cl)c1cc(C2CCCN(C(=O)CCCc3ccccc3)C2)on1 (centres undefined),–,–,·,?,·,·
COc1ccccc1NC(=O)Nc1nc(C(N)C2CCCCC2)cs1 (centres undefined),23.1µM,–,·,14.6µM,·,·
Cc1nc2cc(NC(=O)C3CC(=O)N(C4CC4)C3)ccc2o1 (centres undefined),·,–,·,·,·,·
Nc1nc(Nc2ccccc2)nc(NCc2ccco2)c1[N+](=O)[O-],?,?,?,?,–,?
CC(=O)N1CC2(CCN(C(=O)CCC(=O)O)C2)Cc2ccccc21 (centres undefined),·,–[6.33 µM],·,·,·,·
O=C(Nc1cccnc1)c1cc2c(s1)-c1ccccc1OC2,?,–,?,?,–,4.47µM
CSc1ccc(CCNC(=O)c2ccc3c(Cl)c4c(nc3c2)CCCC4)cc1,?,–,·,23.1µM,·,·
COc1ccc(CNc2ccnc(-c3ccc(N(C)C)cc3)n2)c(OC)c1,26µM,?,·,?,–,–
CCOC(=O)C(C)(C)N(Cc1ccc(Cl)cc1)S(=O)(=O)c1ccc(Cl)c([N+](=O)[O-])c1,·,·,18µM,·,?,–
Cn1ncc(N2CCC(NC(=O)CC(C)(C)C)CC2)cc1=O,·,–,·,·,·,·
CCOC(=O)c1c(-c2ccc(OC)c(OC)c2)csc1NC(=O)CNC(C)(C)CC,·,–,·,·,·,·
SMILES,TDP1 cell CPT,ALOX12 inh,ELG1 DNA repair,TDP1 cell noCPT,VP16 counter,RORg inh
O=C(CCCc1ccccc1)NCc1nnc2c(-c3nc(C4CC4)no3)cccn12,·,–,·,·,·,·
Cc1ccc(NC(=O)c2cc(C)n(-c3cccc(C)c3)c2C)cc1,?,–,?,21µM,–,–
Cc1cc(C)c2ccc3c(C)c(C)nc3c2[nH]1,?,–,?,20.6µM,–,–
c1ccc(CNc2nc(NCc3ccccc3)c3ccccc3n2)cc1,5.8µM,?,–,5.2µM,?,?
COc1cc(-c2ccc(C)cc2)nc2ccc(C(=O)N3CCCC3)cc12,·,–,·,·,·,·
Cc1ccc(C(=O)c2cnc3ccccc3c2-c2ccccc2)cc1,?,–,?,23µM,–,–
CC(C)(C)c1cccc(C2(O)C(=O)c3ccccc3C2=O)c1O,?,–,–,9.2µM,12.6µM,–
CCc1nnc(NC(=O)c2ccc(S(=O)(=O)N3CCCC(C)C3)cc2)o1 (centres undefined),?,–,–,?,0.63µM,0.22µM
Cc1ccc(NC(=O)C(Cc2c[nH]c3ccccc23)NC(=O)OC(C)(C)C)c(C)c1 (centres undefined),?,–,·,?,·,·
COC(=O)CCC(=O)NC1CC(C)(C)Cc2c1cnn2-c1ccc(F)cc1 (centres undefined),0.58µM,–,–,?,–,?
Cc1ccc(/C=C/c2onc(C)c2S(=O)(=O)N2CCC(C(=O)N3CCN(c4ccccc4F)CC3)CC2)cc1,20.6µM,–,·,2.59µM,·,·
CC(O)(C#CCN1CCCCCC1)c1ccccc1 (centres undefined),–,?,–,–,–,–
CNC(=O)N1CCC(Cc2noc(-c3ccncc3)n2)C1 (centres undefined),·,–,·,·,·,·
Cc1nc(-c2cn(C3CCCN(C(=O)c4c(F)cccc4F)C3)nn2)no1 (centres undefined),·,–,·,·,·,·
Cc1ccc(C)c(C(=O)NC2C3CC4CC(C3)CC2C4)c1 (centres undefined),·,–,·,·,·,·
COc1ccc2c(=O)c3c(=O)n(Cc4ccco4)c(-c4cc(OC)c(OC)c(OC)c4)nc3oc2c1,?,–,13µM,?,–,–
Cc1ccc(-c2c(CN3CCN(c4cccc(C)c4C)CC3)csc2C)cc1,15µM,?,·,21µM,·,·
O=C(c1ccccc1OCC1CCCN(Cc2ccncc2F)C1)N1CCCC1 (centres undefined),·,–,·,·,·,·
C=CCNc1nc(C2CC2)nc2c1CCN(C(=O)c1cscn1)CC2,·,–,·,·,·,·
CCC(C)(C)C1CCC2(CC1)NC(=O)N(CC(=O)N(C)Cc1ccc3c(c1)OCCO3)C2=O (centres undefined),?,–,12µM,21µM,·,·
Cc1nc(C(F)(F)F)ccc1C(=O)N1CCC1(C)C(=O)NS(=O)(=O)c1cccc(Cl)c1 (centres undefined),–,?,·,–,·,·
N#Cc1c(N)n(C2OC(CO)C(O)C2O)c2ncnc(N)c12 (centres undefined),0.016µM,–,·,0.021µM,·,·
CC(C)(C)n1ncc2c(=O)n(CC(=O)Nc3ccc(Cl)cc3)cnc21,?,–,–,?,–,–
